Source: the supplement of paper PMC9262897, “Low-cost anti-mycobacterial drug discovery using engineered E. coli” (Nature Communications, 2022)
Structures can show the parent of a compound that is named as a salt. ± gives the standard deviation of the averaged measurements.

Tests used:
Test in all cases: growth (OD600 after 10 h); higher = more growth (less inhibition)
[1] = tested on: E. coli TESEC Alr+ wild-type control; conditions: compound 0.1 mM; raw OD600 reference: median of DMSO wells 0.241, cell-free background 0.041
Procedure: (§1)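 TESEC Mtb Alr E. coli, or the Alr+ wild-type control, in 384-well plates with Prestwick library compounds at 0.1 mM and 1% DMSO, across arabinose induction levels of 1E3 to 1E7 nM. Growth is read as OD600 after 10 h at 37 °C in triplicate biological replicates.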

E. coli TESEC Mtb Alr [2] = conditions: compound 0.1 mM
Procedure: as §1

E. coli TESEC Mtb Asd = conditions: compound 0.1 mM
Procedure: (§2)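 TESEC E. coli strains in which the native enzyme is deleted and replaced by arabinose-inducible Mtb Asd, DapB, CysH or TrpD, each grown in its selective medium. Strains were screened against the Prestwick library at 0.1 mM and 1% DMSO in 384-well format at low and high arabinose induction. Growth is read as OD600 after 10 h in triplicate.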

E. coli TESEC Mtb DapB = conditions: compound 0.1 mM
Procedure: as §2

[3] = tested on: E. coli TESEC Alr+ wild-type control; conditions: compound 0.1 mM; raw OD600 reference: median of DMSO wells 0.49, cell-free background 0.052
Procedure: (§3)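 TESEC Mtb Alr E. coli (ΔaraC ΔtolC ΔentC Δalr ΔdadX, arabinose-inducible Mtb Alr) or the Alr+ wild-type control strain, grown in defined M9-fructose medium without D-alanine in 96-well plates with Prestwick library compounds at 0.1 mM and 1% DMSO. Low Alr induction is 0.1 µM arabinose and high induction is 10 mM arabinose.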

E. coli TESEC Mtb Alr [4] = conditions: compound 0.1 mM; remark: listed apart in the source
Procedure: as §3

[5] = arabinose 1000 nM, raw OD600 reference: median of DMSO wells 0.294, cell-free background 0.041
[6] = arabinose 10000 nM, raw OD600 reference: median of DMSO wells 0.264, cell-free background 0.041
[7] = arabinose 100000 nM, raw OD600 reference: median of DMSO wells 0.201, cell-free background 0.041
[8] = arabinose 1000000 nM, raw OD600 reference: median of DMSO wells 0.193, cell-free background 0.041
[9] = arabinose 10000000 nM, raw OD600 reference: median of DMSO wells 0.146, cell-free background 0.041
[10] = arabinose induction (level): High, raw OD600 reference: median of DMSO wells 0.331, cell-free background 0.041
[11] = arabinose induction (level): Low, raw OD600 reference: median of DMSO wells 0.417, cell-free background 0.041
[12] = arabinose induction (level): High, raw OD600 reference: median of DMSO wells […], cell-free background 0.041
[13] = arabinose induction (level): Low, raw OD600 reference: median of DMSO wells 0.227, cell-free background 0.041
[14] = arabinose 100 nM, raw OD600 reference: median of DMSO wells 0.413, cell-free background 0.052
[15] = arabinose 10000000 nM, raw OD600 reference: median of DMSO wells […], cell-free background 0.052

Structure (SMILES): Cc1nccn1CC1CCc2c(c3ccccc3n2C)C1=O (stereo unspecified) [Ondansetron Hydrochloride]
- growth [1]: 0.195 ± 0.004
- growth (E. coli TESEC Mtb Alr [2]; [5]): 0.272 ± 0.0034
- growth (E. coli TESEC Mtb Alr [2]; [6]): 0.252 ± 0.0038
- growth (E. coli TESEC Mtb Alr [2]; [7]): 0.246 ± 0.0034
- growth (E. coli TESEC Mtb Alr [2]; [8]): 0.304 ± 0.014
- growth (E. coli TESEC Mtb Alr [2]; [9]): 0.146 ± 0.0028
- growth (E. coli TESEC Mtb Asd; [10]): 0.432 ± 0.06
- growth (E. coli TESEC Mtb Asd; [11]): 0.191 ± 0.011
- growth (E. coli TESEC Mtb DapB; [12]): 0.229 ± 0.013
- growth (E. coli TESEC Mtb DapB; [13]): 0.183 ± 0.004
- growth [3]: 0.526 ± 0.11
- growth (E. coli TESEC Mtb Alr [4]; [14]): 0.365 ± 0.013
- growth (E. coli TESEC Mtb Alr [4]; [15]): 0.384 ± 0.0066

Structure (SMILES): COc1c(N2CCNC(C)C2)c(F)cc2c(=O)c(C(=O)O)cn(C3CC3)c12 (stereo unspecified) [Gatifloxacin]
- growth [1]: 0.0447 ± 0.0053
- growth (E. coli TESEC Mtb Alr [2]; [5]): 0.0402 ± 0.00046
- growth (E. coli TESEC Mtb Alr [2]; [6]): 0.0396 ± 0.0002
- growth (E. coli TESEC Mtb Alr [2]; [7]): 0.04067 ± 0.00032
- growth (E. coli TESEC Mtb Alr [2]; [8]): 0.03983 ± 0.00029
- growth (E. coli TESEC Mtb Alr [2]; [9]): 0.0409 ± 0.00055
- growth (E. coli TESEC Mtb Asd; [10]): 0.0508 ± 0.0018
- growth (E. coli TESEC Mtb Asd; [11]): 0.0482 ± 0.0013
- growth (E. coli TESEC Mtb DapB; [12]): 0.04873 ± 0.00025
- growth (E. coli TESEC Mtb DapB; [13]): 0.04953 ± 0.00047
- growth [3]: 0.05293 ± 0.00023
- growth (E. coli TESEC Mtb Alr [4]; [14]): 0.0533 ± 0.00079
- growth (E. coli TESEC Mtb Alr [4]; [15]): 0.0521 ± 0.0016

Structure (SMILES): N=C(N)NS(=O)(=O)c1ccc(N)cc1 [Sulfaguanidine]
- growth [1]: 0.249 ± 0.013
- growth (E. coli TESEC Mtb Alr [2]; [5]): 0.292 ± 0.029
- growth (E. coli TESEC Mtb Alr [2]; [6]): 0.26 ± 0.0047
- growth (E. coli TESEC Mtb Alr [2]; [7]): 0.227 ± 0.027
- growth (E. coli TESEC Mtb Alr [2]; [8]): 0.173 ± 0.0041
- growth (E. coli TESEC Mtb Alr [2]; [9]): 0.143 ± 0.0034
- growth (E. coli TESEC Mtb Asd; [10]): 0.38 ± 0.028
- growth (E. coli TESEC Mtb Asd; [11]): 0.383 ± 0.021
- growth (E. coli TESEC Mtb DapB; [12]): 0.203 ± 0.0078
- growth (E. coli TESEC Mtb DapB; [13]): 0.249 ± 0.032
- growth [3]: 0.431 ± 0.022
- growth (E. coli TESEC Mtb Alr [4]; [14]): 0.41 ± 0.016
- growth (E. coli TESEC Mtb Alr [4]; [15]): 0.383 ± 0.022

Structure (SMILES): C#C[C@]1(OC(C)=O)CC[C@H]2[C@@H]3CCC4=CC(=NO)CC[C@@H]4[C@H]3CC[C@@]21CC (mixture of isomers) [Norgestimate]
- growth [1]: 0.134 ± 0.0062
- growth (E. coli TESEC Mtb Alr [2]; [5]): 0.123 ± 0.0052
- growth (E. coli TESEC Mtb Alr [2]; [6]): 0.0585 ± 0.0036
- growth (E. coli TESEC Mtb Alr [2]; [7]): 0.136 ± 0.0049
- growth (E. coli TESEC Mtb Alr [2]; [8]): 0.0563 ± 0.0053
- growth (E. coli TESEC Mtb Alr [2]; [9]): 0.111 ± 0.0098
- growth (E. coli TESEC Mtb Asd; [10]): 0.0829 ± 0.015
- growth (E. coli TESEC Mtb Asd; [11]): 0.0714 ± 0.019
- growth (E. coli TESEC Mtb DapB; [12]): 0.126 ± 0.0075
- growth (E. coli TESEC Mtb DapB; [13]): 0.0826 ± 0.025
- growth [3]: 0.185 ± 0.0039
- growth (E. coli TESEC Mtb Alr [4]; [14]): 0.263 ± 0.013
- growth (E. coli TESEC Mtb Alr [4]; [15]): 0.0794 ± 0.012

Structure (SMILES): Cc1cc(NS(=O)(=O)c2ccc(N)cc2)no1 [Sulfamethoxazole]
- growth [1]: 0.252 ± 0.0032
- growth (E. coli TESEC Mtb Alr [2]; [5]): 0.271 ± 0.017
- growth (E. coli TESEC Mtb Alr [2]; [6]): 0.212 ± 0.011
- growth (E. coli TESEC Mtb Alr [2]; [7]): 0.228 ± 0.0092
- growth (E. coli TESEC Mtb Alr [2]; [8]): 0.126 ± 0.0035
- growth (E. coli TESEC Mtb Alr [2]; [9]): 0.139 ± 0.0076
- growth (E. coli TESEC Mtb Asd; [10]): 0.404 ± 0.042
- growth (E. coli TESEC Mtb Asd; [11]): 0.41 ± 0.063
- growth (E. coli TESEC Mtb DapB; [12]): 0.185 ± 0.011
- growth (E. coli TESEC Mtb DapB; [13]): 0.205 ± 0.024
- growth [3]: 0.45 ± 0.031
- growth (E. coli TESEC Mtb Alr [4]; [14]): 0.432 ± 0.013
- growth (E. coli TESEC Mtb Alr [4]; [15]): 0.346 ± 0.005

Structure (SMILES): CCN[C@H]1CN(CCCOC)S(=O)(=O)c2sc(S(N)(=O)=O)cc21 [Brinzolamide]
- growth [1]: 0.248 ± 0.012
- growth (E. coli TESEC Mtb Alr [2]; [5]): 0.282 ± 0.017
- growth (E. coli TESEC Mtb Alr [2]; [6]): 0.261 ± 0.0091
- growth (E. coli TESEC Mtb Alr [2]; [7]): 0.219 ± 0.03
- growth (E. coli TESEC Mtb Alr [2]; [8]): 0.182 ± 0.0056
- growth (E. coli TESEC Mtb Alr [2]; [9]): 0.135 ± 0.0031
- growth (E. coli TESEC Mtb Asd; [10]): 0.259 ± 0.085
- growth (E. coli TESEC Mtb Asd; [11]): 0.385 ± 0.11
- growth (E. coli TESEC Mtb DapB; [12]): 0.202 ± 0.013
- growth (E. coli TESEC Mtb DapB; [13]): 0.215 ± 0.011
- growth [3]: 0.579 ± 0.098
- growth (E. coli TESEC Mtb Alr [4]; [14]): 0.405 ± 0.0097
- growth (E. coli TESEC Mtb Alr [4]; [15]): 0.3104 ± 0.0022

Structure (SMILES): CN(C)CCCN1c2ccccc2Sc2ccc(Cl)cc21 [Chlorpromazine hydrochloride]
- growth [1]: 0.0844 ± 0.00072
- growth (E. coli TESEC Mtb Alr [2]; [5]): 0.054 ± 0.0094
- growth (E. coli TESEC Mtb Alr [2]; [6]): 0.04817 ± 5.8e-05
- growth (E. coli TESEC Mtb Alr [2]; [7]): 0.0531 ± 0.008
- growth (E. coli TESEC Mtb Alr [2]; [8]): 0.0443 ± 0.00046
- growth (E. coli TESEC Mtb Alr [2]; [9]): 0.0452 ± 0.00035
- growth (E. coli TESEC Mtb Asd; [10]): 0.0646 ± 0.0046
- growth (E. coli TESEC Mtb Asd; [11]): 0.0699 ± 0.0027
- growth (E. coli TESEC Mtb DapB; [12]): 0.13 ± 0.012
- growth (E. coli TESEC Mtb DapB; [13]): 0.25 ± 0.08
- growth [3]: 0.105 ± 0.046
- growth (E. coli TESEC Mtb Alr [4]; [14]): 0.425 ± 0.0072
- growth (E. coli TESEC Mtb Alr [4]; [15]): 0.0848 ± 0.022
